The text below walks through data of PubChem BioAssay (Tox21).

Several values for one entry are separate records, joined by “and”; a condition that tells them apart may be missing. Identical values can stand only once. A number with no mark means an inactive call. Activity calls are given as the source filed them. Unless noted, the call rests on the fitted dose curve; in most records, active means well fitted curve in the direction sought with a large enough effect in the repeat runs; inconclusive means weak or mixed curves; inactive means flat fitted curve, though single readings scatter.

Assay [1] can be described thus: qHTS assay to test for compound auto fluorescence at 535 nm (green) in HEK293 cells (AID 720680). In general terms: In qHTS, concentration-response curves come from the screen itself.
Assay [2] in a line: qHTS assay to test for compound auto fluorescence at 460 nm (blue) in HEK293 cell free culture (AID 720681). Further: potency means the concentration at half of the fitted maximal effect. In a few lines:
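Blue fluorescence (Ex 405/Em 460 nm, triamterene-equivalent) was read immediately after pin transfer of compound or DMSO into medium (DMEM, 10% FBS) without cells.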

Assay [3] is described as follows: qHTS assay to test for compound auto fluorescence at 535 nm (green) in HEK293 cell free culture (AID 720682). In a few lines: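 Cell-free medium (DMEM, 10% FBS) receives compound or DMSO by pintool. Plate read directly at Ex 485/Em 535 nm. Signal converted to fluorescein equivalency.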
Assay [4] in a line: qHTS assay to test for compound auto fluorescence at 590 nm (red) in HEK293 cell free culture (AID 720683). In outline:
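Red-channel autofluorescence of compounds in culture medium (DMEM, 10% FBS), no cells, measured at 540/590 nm. Rose Bengal sodium is the reference fluorophore for equivalence.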

Assay [5] can be described thus: qHTS assay to test for compound auto fluorescence at 590 nm (red) in HepG2 cell free culture (AID 720684). In a few lines:
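Plate contents were MEM with 10% FBS plus test compound or DMSO, no cells. Fluorescence was recorded with 540 nm excitation and 590 nm emission.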

Assay [6] can be described thus: qHTS assay to test for compound auto fluorescence at 460 nm (blue) in HepG2 cells (AID 720687). In outline:
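Blue-channel autofluorescence (Ex/Em 405/460 nm, triamterene-equivalent) was measured after 1 hr compound exposure at 37 C, 5% CO2. Cells were HepG2, plated overnight at 37 C in MEM plus 10% FBS.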

Assay [7] concerns the target Glucocorticoid receptor (Homo sapiens) (UniProt P04150). The experiment in a line: qHTS assay to identify small molecule agonists of the glucocorticoid receptor (GR) signaling pathway (AID 720691; active means well fitted activation curve with a large enough effect in the signal ratio in the repeat runs, not every such curve was filed as active; inconclusive means weak or mixed curves, or effect the other way; inactive means no such curve, though single readings can be large or run the other way; the % refers to the signal ratio; further: potency means the concentration at half of the fitted maximal effect). As to conditions: GR-bla HeLa, beta-lactamase reporter ratio, 18 h; activation: at 62.4 µM (top of the series). In outline: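 GR-bla HeLa cells (beta-lactamase reporter under glucocorticoid response element) were plated 4 h at 37 C/5% CO2, given compounds in DMSO, and incubated 18 h at 37 C. LiveBLAzer B/G FRET substrate was added for 2 h at room temperature, then fluorescence intensity read.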

Assay [8] in a line: qHTS assay to test for compound auto fluorescence at 460 nm (blue) in HepG2 cell free culture (AID 720685). Further: potency means the concentration at half of the fitted maximal effect. In outline:
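Compound (23 nL) or DMSO pinned into cell-free MEM with 10% FBS; blue fluorescence read at 405/460 nm excitation/emission, expressed as auto-fluorescence equivalency to triamterene.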

The nature of assay [9]: qHTS assay to test for compound auto fluorescence at 535 nm (green) in HepG2 cell free culture (AID 720686).
Assay [10] deals with Glucocorticoid receptor (Homo sapiens) (UniProt P04150). The assay is described as follows: qHTS assay to identify small molecule antagonists of the glucocorticoid receptor (GR) signaling pathway (AID 720692; active means well fitted inhibition curve with a large enough effect in the signal ratio in the repeat runs, not every such curve was filed as active; inconclusive means weak or mixed curves, or effect the other way; inactive means no such curve, though single readings can be large or run the other way; the % refers to the signal ratio; further: potency means the concentration at half of the fitted maximal effect). In a few lines:
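GR-bla HeLa cells (beta-lactamase reporter under glucocorticoid response element) were pre-plated 4 h at 37 C, treated with compounds plus 5 nM dexamethasone (final) for 18 h, then read by LiveBLAzer B/G FRET fluorescence after 2 h.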
On the % scale 0 is the no-effect control and ±100 the full control effect; tags describe the fitted curve by direction and shape or compound fluorescence and quenching.

Glucocorticoid receptor (Homo sapiens), sequence (P04150 whole entry, looked up): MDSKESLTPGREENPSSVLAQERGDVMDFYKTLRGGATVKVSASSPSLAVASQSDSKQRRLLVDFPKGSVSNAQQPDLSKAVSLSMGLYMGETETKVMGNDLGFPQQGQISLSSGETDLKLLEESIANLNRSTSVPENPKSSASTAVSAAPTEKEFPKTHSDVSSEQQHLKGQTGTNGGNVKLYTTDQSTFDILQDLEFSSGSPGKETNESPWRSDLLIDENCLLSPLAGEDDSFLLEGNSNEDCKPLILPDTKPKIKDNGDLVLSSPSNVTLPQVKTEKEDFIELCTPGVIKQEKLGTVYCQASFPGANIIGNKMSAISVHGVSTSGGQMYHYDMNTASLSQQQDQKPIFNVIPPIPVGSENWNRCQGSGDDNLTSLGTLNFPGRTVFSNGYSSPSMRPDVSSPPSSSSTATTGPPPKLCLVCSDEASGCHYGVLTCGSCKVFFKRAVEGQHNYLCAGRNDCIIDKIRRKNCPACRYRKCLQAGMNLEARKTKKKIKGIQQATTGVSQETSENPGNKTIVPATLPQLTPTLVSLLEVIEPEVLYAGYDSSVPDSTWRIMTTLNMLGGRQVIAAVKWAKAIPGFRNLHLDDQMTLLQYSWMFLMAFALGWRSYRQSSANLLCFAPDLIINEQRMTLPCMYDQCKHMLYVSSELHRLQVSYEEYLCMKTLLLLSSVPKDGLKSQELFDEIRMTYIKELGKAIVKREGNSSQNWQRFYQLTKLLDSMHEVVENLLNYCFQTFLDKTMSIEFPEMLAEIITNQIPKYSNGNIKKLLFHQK

Regarding `CNC(=O)c1ccccc1`, the result in assay [1] and in assay [3] was inactive. For the same compound, the Potency entry in assay [2], in [4], in [5], in assay [6] and in assay [7] was “inactive” each time.
`Nc1ccccc1O`: the outcome in [1] and in assay [3] was inactive. Besides, the Potency entry in assay [2], in [4], in [5], in [8], in [6] and in [7] was “inactive” each time.
For `O=C(O)c1c(Cl)cccc1Cl`, the outcome in [1] and in [3] was inactive. For the same compound, the Potency entry in assay [2], in assay [4], in [5] and in [6] was “inactive” each time.
As for `N=C1C=CC(=C(c2ccc(N)cc2)c2ccc(N)cc2)C=C1`, the call in assay [1] and in assay [3] was inactive. Further, the Potency result in [2], in [4], in assay [5], in assay [9] and in assay [6] was “inactive” throughout.
For `CC(C)C(C)(C)C(C)(C)C(C)(C)S`, the call in [1] and in assay [3] was inactive. For the same compound, the Potency entry in [2], in assay [4], in [5], in [8] and in assay [6] was “inactive” each time.
For `CCN(C(=O)N(CC)c1ccccc1)c1ccccc1`, the compound was called inactive in assay [1] and in [3]. Moreover, the Potency entry in [2], in assay [4], in assay [5], in assay [9], in [6] and in assay [7] was “inactive” each time. The Potency entry in assay [10] was “inactive”.
In the case of `CCCC/C=C/CCCCO`, the compound was classed as inactive in [1] and in assay [3]. Also, the Potency result in assay [2], in [4], in assay [5], in assay [8], in [6] and in [7] was “inactive” in each case. In assay [10], the Potency entry is “inactive”.
For the compound `O=c1cc(-c2ccc(O)cc2)oc2cc(O)cc(O)c12`, the compound was classed as inactive in [1] and in assay [3]. Moreover, the Potency result in [2], in [4], in assay [5], in assay [9], in assay [6] and in assay [7] was “inactive” throughout. In addition, the Potency in assay [10] was 27.9 µM (active) and 27.5 µM (active).
For the compound `Oc1cccc2cc3cccc(O)c3c(O)c12`, the outcome in [1] and in [3] was inactive. Also, the Potency result in [2], in assay [4], in [5], in assay [9], in assay [7] and in [10] was “inactive” each time.
Regarding `O=S1(=O)CC(Cl)(Cl)C(Cl)(Cl)C1`, the compound was classed as inactive in [1] and in [3]. The Potency entry in assay [2], in [4], in assay [5] and in assay [9] was “inactive” throughout.
In the case of `CO[Si](CCCNc1ccccc1)(OC)OC`, the call in assay [1] and in assay [3] was inactive. Moreover, the Potency entry in [2], in assay [4], in [5], in [8], in [6] and in assay [7] was “inactive” in each case. Further, in assay [10], the Potency result was “inactive”.
With `O=C(O)c1cc(O)c2c(c1)C(=O)c1cccc(O)c1C2=O`, the outcome in assay [1] and in assay [3] was inactive. For the same compound, the Potency entry in assay [2], in [4], in assay [5], in [8], in assay [7] and in assay [10] was “inactive” each time.
Turning to `CC[C@@]1(O)C(=O)OCc2c1cc1n(c2=O)Cc2cc3c(CN(C)C)c(O)ccc3nc2-1`, the compound was called inactive in assay [1] and in assay [3]. Moreover, the results for the Potency in [2] and in assay [8] were 14.1 µM (active) and 14.1 µM [fluorescent] (active), respectively. Moreover, the Potency result in assay [4], in assay [5] and in assay [7] was “inactive” throughout.
With `O=C(O)c1ccc(Cl)c(Cl)c1`, the outcome in assay [1] and in assay [3] was inactive. Also, the Potency result in assay [2], in [4], in assay [5], in assay [9] and in [6] was “inactive” each time.
For the compound `COc1c(C)c2c(c(O)c1C/C=C(\C)CCC(=O)O)C(=O)OC2`, the fluorescence, % of fluorescein in assay [1] was -0.0651% [at 18.6 µM]. Further, the fluorescence, % of fluorescent control in assay [2] was -0.004% [at 18.6 µM]; in assay [4], 0.195% [at 18.6 µM]; in assay [8], 0.227% [at 18.6 µM]; in assay [6], -0.0404% [at 18.6 µM]. The fluorescence, % of Rose Bengal in [5] was 0.0127% [at 18.6 µM]. Besides, the fluorescence, % of fluorescein control in assay [9] is -0.0501% [at 18.6 µM].
On to `COc1cccc2c1C(=O)c1c(O)c3c(c(O)c1C2=O)C[C@@](O)(C(=O)CO)C[C@@H]3O[C@H]1C[C@H](N)[C@H](O[C@@H]2CCCCO2)[C@H](C)O1`, for which the call in assay [1] and in [3] was inactive. Besides, the Potency entry in assay [2], in [8] and in assay [9] was “inactive” in each case. For the same compound, in [7], the Potency is 3.01 µM (active).
Turning to `O=C1C=CC(=O)N1c1ccc(Cc2ccc(N3C(=O)C=CC3=O)cc2)cc1`, the call in assay [1] was inactive. In addition, the Potency entry in assay [2], in assay [4], in assay [5] and in assay [9] was “inactive” each time.
As for `CN(C)c1ccc(C2(c3ccc(N(C)C)cc3)OC(=O)c3cc(N(C)C)ccc32)cc1`, in [1], the compound was called inactive. Further, the Potency result in assay [2], in assay [4], in assay [5], in [8], in assay [9] and in [6] was “inactive” in each case. Moreover, the Potency in [7] is 4.35 µM [inconclusive] (active).
On to `CCCN(CCC)C(=O)C(CCC(=O)OCCCN1CCN(CCOC(=O)Cc2c(C)n(C(=O)c3ccc(Cl)cc3)c3ccc(OC)cc23)CC1)NC(=O)c1ccccc1` (configuration not stated), for which the compound was classed as inactive in assay [1]. Further, the Potency entry in [2], in [4], in assay [5], in [8], in assay [9] and in assay [6] was “inactive” throughout.
Take `NC(=O)N1C(=O)C(C(=O)c2cc(Cl)cs2)c2cc(F)c(Cl)cc21` (configuration not stated): the call in assay [1] was inactive. The Potency result in assay [2], in assay [4], in assay [5], in [8] and in assay [6] was “inactive” each time.
Turning to `CSc1ccc(C(=O)c2[nH]c(=O)[nH]c2C)cc1`, the outcome in [1] was inactive. The Potency entry in [2], in [4], in assay [5], in assay [9] and in assay [6] was “inactive” each time.
Turning to `CN(C/C=C/C#CC(C)(C)C)Cc1cccc2ccccc12`, the result in [1] was inactive. Further, the Potency entry in assay [2], in [4], in [5], in [9], in assay [6] and in assay [7] was “inactive” throughout. In addition, the Potency entry in [10] was “inactive”.
With `Cc1cc(O)c2ccccc2c1O`, in assay [1], the call was inactive. The Potency entry in assay [2], in assay [4], in assay [5], in assay [8], in [9] and in assay [6] was “inactive” in each case.
